In the library only some 19% were active in any assay of this set; here they are far more common.
HT1080 IDH1KD tx = qHTS for induction of synthetic lethality in tumor cells producing 2HG: qHTS for the HT-1080-IDH1KD cell line; HT-1080 IDH1 knockdown viability, ATP luminescence, 48 h; Potency, µM (series often up to 46.1 µM), inactives show at the top dose activity, negative = toxicity, hits mostly cytotoxic; 360,000 compounds, 2% hits; AID 686971, 2013;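 also: potency is read from the fitted curve at half-maximal effect; 0% = DMSO wells and -100% = cell-free medium wells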
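CellTiter-Glo luminescence after 48 h compound exposure at 37 degrees C of IDH1-knockdown HT-1080 cells in 5% FBS RPMI. %Activity scaled between DMSO wells and cell-free media wells, with curves fitted and assigned curve classes.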
TDP1 cell noCPT = qHTS for Inhibitors of human tyrosyl-DNA phosphodiesterase 1 (TDP1): qHTS in cells in absence of CPT; AID 686978, 2013; Potency, µM (highest dose often 46.2 µM), for inactives: at the highest dose activity change, negative = growth inhibition, most hits filed as inhibitors; 420,000 compounds, 15% hits; DT40 Tdp1-/- hTDP1 cells, no CPT, ATP luminescence, 48 h; also: potency is read from the fitted curve at half-maximal effect; nearly all actives have a fitted effect of over 55% in size
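Growth of hTDP1-complemented DT40 Tdp1-knockout cells is measured by ATP luminescence after at least 48 hr compound exposure at 37 °C, with DMSO substituting for the 20 nM CPT used in the parallel screen.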
IL-1B inflam inh = qHTS for Inhibitors of Inflammasome Signaling: IL-1-beta AlphaLISA Primary Screen. 360,000 compounds, 4.7% hits. activity change, % at 57.5 µM. THP-1 LPS/ATP IL-1B secretion, AlphaLISA, 16 h; active compounds read low; in the data active = activity change below about -50%; inconclusive = mostly about -30% to -49%
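THP-1 cells pretreated 1 hr with compounds (up to 57.5 uM final), then stimulated with LPS (250 ng/mL final) plus ATP (1.25 mM final); secreted IL-1B measured by AlphaLISA after 16 hr, decreased signal indicating inhibition.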
DT40 TDP1 CPT = qHTS for Inhibitors of human tyrosyl-DNA phosphodiesterase 1 (TDP1): qHTS in cells in presence of CPT; Potency, µM (series often up to 46.2 µM), for inactives: at the top dose activity change, negative = growth inhibition, most hits filed as inhibitors; 420,000 compounds, 12% hits; chicken DT40 Tdp1-/-;hTDP1 cells + 20 nM CPT, ATP luminescence, 48 h; also: potency is read from the fitted curve at half-maximal effect; nearly all actives have a fitted effect of over 55% in size
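Chicken DT40 Tdp1-/- cells stably complemented with human TDP1 were seeded at 400 cells/well in medium containing 20 nM camptothecin, exposed to pin-transferred compounds, and grown at 37 °C for at least 48 hr. Viability was read as ATP luminescence.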
HT1080-NT tox = qHTS for induction of synthetic lethality in tumor cells producing 2HG: qHTS for the HT-1080-NT fibrosarcoma cell line | HT-1080-NT fibrosarcoma viability, CellTiter-Glo ATP luminescence, 48 h | Potency, µM (doses to about 46.1 µM), for the others: top-dose activity, negative = less viability, actives largely listed as cytotoxic | 360,000 compounds, 1.6% hits;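 also: NT is the 2HG producing partner of a matched IDH1 knockdown line; potency is read from the fitted curve at half-maximal effect; 0% = DMSO-treated cells and -100% = media-only wells without cells; nearly all actives have a fitted effect of over 55% in size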
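Viability of the 2HG-overproducing fibrosarcoma line after 48 hours of compound exposure at 37 degrees C was determined by luminescence with CellTiter-Glo, and concentration-effect curves were then fitted and categorized.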
uPA generation = qHTS for Inhibitors of Cell Surface uPA Generation | cell surface uPA generation assay, qHTS | Potency, µM (titrated, usually from 38.3 µM), inactives show at the highest dose activity change, negative = inhibition, actives largely listed as inhibitors | 330,000 compounds, 0.31% hits | AID 540303, 2011; active = well fitted inhibition curve with a large enough effect; inconclusive = small, poorly fitted or top-dose-only effect; inactive = no such curve, though single readings can be large or run the other way; tested in mouse RAW 264.7 cells; also: potency is read from the fitted curve at half-maximal effect; nearly all actives have a fitted effect of over 55% in size
An asterisk follows results filed as active; ? = inconclusive; nt = no result given. Unless noted, calls follow the shape of the dose curve; as a rule, active = well fitted curve in the direction sought with a large enough effect; inconclusive = small, poorly fitted or top-dose-only effect, or another doubt; inactive = no such curve, though single readings can be large; an effect the other way counts as inactive or inconclusive. Unless noted, % is scaled to controls: 0 for no effect and ±100 for the full control effect.

SMILES | HT1080 IDH1KD tx | TDP1 cell noCPT | IL-1B inflam inh | DT40 TDP1 CPT | HT1080-NT tox | uPA generation
COc1ccc(C(=O)N2CCC3(CC2)CCN(C(c2ccccc2)c2ccccc2)CC3)cc1 | nt | -16% | nt | -8% | nt | nt
COc1cccc(CN(C)CCCn2cnc3c(SC)ncnc32)c1 | 1% | -2% | 23 | -15% | -6% | nt
Cc1ccc(OCCCCn2ccnc2C)c(C)c1 | -16% | ? | -56* | ? | -25% | -4%
CC1CC(C)(C)CC2(C1)NC(=O)N(CC(=O)Nc1ccc3c(c1)OCO3)C2=O (configuration not stated) | 1% | -11% | -1 | 4% | 5% | nt
c1ccc2oc(-c3[nH]ncc3CN3CCSCC3)cc2c1 | -3% | -27% | -24 | ? | -3% | 1%
Cc1ccc(CNC(=O)Cn2c3ncccc3c(=O)n2-c2ccccc2)cc1 | nt | -22% | nt | ? | nt | nt
COc1cccc(Nc2nc(NCC3CCCO3)c3ccccc3n2)c1 (configuration not stated) | ? | 5.2µM* | -122* | 6.5µM* | -18% | -6%
O=C(NNC(=O)C1CC(c2cccs2)=NO1)Nc1ccccc1 (configuration not stated) | 4% | 12% | -6 | 3% | -3% | 0%
COC(=O)CCCn1cc(CN2CC(N(C)C)CS2(=O)=O)nn1 (configuration not stated) | 6% | -21% | 36 | 4% | 24% | nt
COc1ccc(C(CC(=O)N2CCN(c3ccccc3)CC2)c2c(OC)cc(OC)c3ccc(=O)oc23)cc1 (configuration not stated) | 0% | ? | -8 | 21µM* | -5% | -4%
Cc1ccc2nc(SCc3nc4c(cnn4-c4ccccc4)c(=O)[nH]3)[nH]c2c1 | 9% | 16µM* | 53 | 21µM* | 7% | 1%
COc1ccccc1NC(=S)NC1CCCC1 | -3% | 48% | 7 | 5% | -19% | -8%
Cc1ccc(-c2csc3ncnc(Sc4nnc(CN5CCCCCC5=O)o4)c23)cc1 | -11% | 6.5µM* | -98* | 4.1µM* | 0% | -6%
CCC(=O)N1CCc2cc(CNC(=O)c3ccc(F)cc3)ccc21 | nt | -24% | nt | -29% | nt | nt
CNc1cncc(-c2ccc(CN3CCOCC3)cc2)n1 | -10% | ? | 23 | ? | -7% | nt
COc1cc(-c2cc(C(=O)Nc3c(Cl)cc(Cl)cc3Cl)c3ccccc3n2)cc(OC)c1OC | -9% | 18µM* | 36 | 21µM* | -3% | -6%
Cc1ccc(S(=O)(=O)N2CCOCC2)cc1NC(=O)COC(=O)Cn1c(C)csc1=O | -1% | -3% | 3 | -19% | 3% | 10%
COC(=O)C1(C(=O)OC)C(C(=O)c2ccccc2)C1c1ccccc1 (configuration not stated) | 10% | -20% | 10 | -1% | 9% | 2%
O=C(O)C1CCCCC1C(=O)NCCc1ccc(Cl)cc1 (configuration not stated) | 22% | -19% | -63* | -13% | 21% | 2%
O=C(Nc1ccc(Cl)cc1Cl)c1cc(S(=O)(=O)NCc2ccc3c(c2)OCO3)ccc1F | nt | -14% | nt | -18% | nt | nt
Cc1cccc(CCNC(=O)c2cccc3c2C(=O)N(C2CCCCC2)C3)c1 | -24% | -4% | -66* | ? | ? | 5%
CCOc1ccccc1CNC(=O)CCn1c(=O)c2cccn2c2ccc(F)cc21 | nt | 16µM* | nt | ? | nt | nt
CCO[C@H]1OC(C(=O)N2CCN(C)CC2)=C[C@@H](c2coc3ccccc3c2=O)[C@@H]1CCCO | 7% | 0% | -1 | 2% | 11% | -1%
COCC(=O)N1CCC(Oc2ccc(C(=O)N3CCCCCCC3)cc2)CC1 | 7% | 13µM* | 15 | ? | 4% | -3%
O=C(O)CC1(CC(=O)Nc2ccccc2N2CCOCC2)CCCC1 | -1% | -14% | nt | 1% | 8% | 3%
SMILES | HT1080 IDH1KD tx | TDP1 cell noCPT | IL-1B inflam inh | DT40 TDP1 CPT | HT1080-NT tox | uPA generation
Cc1ccc(C(O)c2ncc(-c3ccccc3F)[nH]2)c(C)c1 (configuration not stated) | -2% | ? | -2 | ? | -4% | nt
O=C(Cn1nc(CNc2ccc(Cl)cc2)[n+]2c1CCCCC2)c1ccc(Br)cc1 | -19% | ? | -52* | 23µM* | -13% | -1%
CCOC1=C2CN(S(=O)(=O)c3ccc(C)cc3)[C@H](c3ccccc3)C[C@@H]2N(S(=O)(=O)c2ccc(C)cc2)[C@H](c2cccs2)C1 | 21% | -9% | 0 | -20% | 15% | nt
Cc1cccc(-c2nc(CSc3nncn4c3cc3sccc34)c(C)o2)c1 | nt | ? | nt | -96% | nt | nt
CCS(=O)(=O)NCCc1sc2nc(-c3ccc(OC)cc3)nn2c1C | nt | 21µM* | nt | ? | nt | nt
OC1(CNCc2cn[nH]c2-c2cc3ccccc3o2)CCCCC1 | ? | ? | -91* | -22% | -17% | -2%
CCCN(CCC)C(=O)c1nn(C)c2c1CSc1ccc(C)cc1-2 | nt | 18µM* | nt | ? | nt | nt
Cn1c(C(=O)N2CCN(Cc3ccccc3)CC2)cc2c(=O)n(C)c3ccccc3c21 | -4% | ? | -18 | 18µM* | -5% | ?
CCN1C(=O)[C@@H]2[C@@H](c3ccc(-c4ccc(C(C)=O)cc4)c(OC)c3)N3CCCC[C@@]3(C(=O)OC)[C@@H]2C1=O | 6% | 15µM* | -4 | ? | 7% | 14%
COc1ccccc1-c1cncnc1N1CCN(C)CC1 | nt | -19% | nt | -2% | nt | nt
C[C@H](NC(=O)c1[nH]cnc1C(=O)Nc1cccc(Cl)c1)c1ccccc1 | -8% | 16µM* | 4 | ? | ? | -19%
CCNC(=O)/C(C#N)=C/c1c(N2CCCCCC2)nc2c(C)cccn2c1=O | -10% | 23µM* | ? | ? | 0% | -2%
CC(c1nc2ccccc2[nH]1)N(C(=O)Cc1csc2ccccc12)c1cccnc1 (configuration not stated) | 3% | ? | 16 | ? | 5% | nt
CN(C)CCNc1ncnc2c1sc1nc(N3CCOCC3)c3c(c12)CC(C)(C)SC3 | ? | 21µM* | -80* | ? | ? | -4%
O=C(COc1nsnc1N1CCOCC1)N/N=C/c1ccccc1O | 15µM* | 2.6µM* | 48 | 4.6µM* | ? | -5%
O=C(CCN1C(=O)/C(=C\c2ccc(F)cc2)SC1=S)Nc1ccccc1 | 17% | -7% | 1 | -10% | 1% | -6%
O=C(/C=C/c1cc(Br)ccc1O)c1ccco1 | 9.2µM* | 2.6µM* | -71* | 6.5µM* | 9.2µM* | -15%
